Out of some 87,000 compounds screened, about 540 (0.62%) were called active. How the calls were made is not given here. What follows is part of a selection rich in actives, with near analogues and random picks from the rest. Results with a measured potency or affinity are listed apart.

We go through 115 compounds from PubChem BioAssay AID618 (Sanford-Burnham Center for Chemical Genomics, 2007).

A short description of the assay: MT1-MMP gene expression reporter suppression – cell-based, luciferase reporter, luminescence (AID 618).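 Further: actives suppress MT1-MMP promoter-driven transcription so potencies describe inhibitors.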 Conditions: MT1-MMP promoter luciferase reporter cells.
With `CCOC(=O)CSC1=C(C#N)C(c2ccccc2OC)CC(=O)N1` (stereo not given), the compound was classed as inactive. The result for `COc1ccc(CCNC(=O)CSc2nnc(-c3ccc(F)cc3)o2)cc1OC` reads “inactive”. In the case of `CCC(C)OC(=O)c1[nH]c2c(c1C)C(=O)CC(c1ccc(N(C)C)cc1)C2` (stereo not given), the compound was classed as inactive. The result for `N#Cc1nc(-c2ccc(OCc3ccc(Cl)cc3)cc2)oc1N1CCC(C(N)=O)CC1` reads “inactive”; that for `O=C(COc1ccc(Br)cc1CO)Nc1ccccc1F`, “inactive”. With `N=c1n(CCN2CCOCC2)c2ccccc2n1Cc1ccccc1Br`, the compound was called inactive. The result for `O=C(c1cc(-c2ccc(Cl)cc2)on1)N1CCOCC1` reads “inactive”; that for `O=C(Nc1ccc(N2CCCCC2)cc1)c1cccnc1`, “inactive”; that for `O=C(Nc1ccc(N2CCOCC2)c(Cl)c1)c1ccco1`, “inactive”. The result for `CCCCC(=O)Nc1ccc2oc(-c3ccncc3)nc2c1` reads “inactive”. Turning to `COc1ccc(OC)c(NC(=O)c2ccc(NS(=O)(=O)c3c(C)noc3C)cc2)c1`, the compound was called inactive. The result for `CCOc1cccc(-c2nc3cc(C)ccc3o2)c1` reads “inactive”; that for `COc1ccc(OC)c(S(=O)(=O)NCCO)c1`, “inactive”. `Nc1ccc(O)c(-c2nc3ccccc3s2)c1`: the outcome was inactive. Turning to `Cc1cc(/C=N/n2cnnc2)c(C)n1-c1ccc(OCc2ccc(Cl)cc2)cc1`, the compound was called inactive. `CCC(CO)Nc1ncnc2c1cnn2-c1ccc(OC)cc1` (stereo not given): the compound was called inactive. The result for `NS(=O)(=O)c1ccc(CNC(=O)C2CCCCC2)cc1` reads “inactive”.

For `O=C(c1cn(-c2ccccc2)nc1-c1ccncc1)N1CCCCC1`, the compound was called inactive.

Consider `COC(=O)c1ccc2c(c1)C(C)(C)C(/C=C/c1ccc(OC)c(OC)c1OC)=[N+]2C`, for which the call was active.

With `COc1cc(C2C(C#N)=C(C)NC3=C2C(=O)CC(C)(C)C3)cc(OC)c1O` (stereo not given), the result was inactive. For the compound `Cc1cc(C)n(-c2ccc(C(=O)Nc3nc4ccccc4s3)cc2)n1`, the compound was classed as inactive.

In the case of `Cc1ccc(C(=O)Nc2sc3c(c2C#N)CCCCC3)cc1C`, the result was inactive. With `COC(=O)c1ccccc1NC(=O)CSc1nnc(-c2ccc(C)cc2)o1` the entry was “inactive”.

With `CCC1(N(C(C)=O)c2ccc(OC)cc2)C(=O)c2ccccc2C1=O`, the compound was classed as inactive. With `CSc1ccccc1NC(=O)c1ccccc1N(C)S(C)(=O)=O` the entry was “inactive”.

For the compound `CCOC(=O)C1CCN(Cc2ccccc2C)CC1`, the compound was classed as inactive. The result for `Cc1ccc2nc(-c3cccc(-c4nc5ccc(C)cc5o4)n3)oc2c1` reads “inactive”; that for `CCCCCn1c(=O)[nH]c2cc(C(=O)N3CCN(CC)CC3)ccc2c1=O`, “inactive”; that for `Cc1nc2ccccc2c(=O)n1C1CCCCCC1`, “inactive”. The result for `O=C(CSCCO)Nc1ccc(C2CCCCC2)cc1` reads “inactive”. The result for `COC(=O)c1ccccc1NC(=O)NCc1ccco1` reads “inactive”; that for `Cc1cc(-c2nn3c(C)nnc3s2)ccc1NC(=O)C(C)(C)C`, “inactive”.

Consider `CCCOc1ccccc1C1CC(=O)NC2=C1C(=O)CCC2` (stereo not given), for which the outcome was inactive.

With `c1ccc2nc3c(nc2c1)sc1nc2ccccc2n13`, the compound was called inactive. Consider `Cc1cc2nc(-c3cccc(NC(=O)c4ccc(Br)o4)c3C)oc2cc1C`, for which the call was inactive.

Regarding `CC(=O)Nc1ccc2nc(-c3ccccn3)[nH]c2c1`, the compound was classed as inactive. The result for `CCc1ccc2[nH]c(=O)c(C(c3nnnn3Cc3ccccc3)N3CCOCC3)cc2c1` (stereo not given) reads “inactive”; that for `C/C(=C\C(=O)c1ccc(C)cc1)Nc1cccc(O)c1`, “inactive”; that for `CCC(O)c1cc2c(cc1NC(=O)c1cccs1)OCCO2` (stereo not given), “inactive”. With `COc1ccc(-c2nnc(SCC(=O)N3c4ccccc4Sc4ccccc43)o2)cc1` the entry was “inactive”.

With `COc1ccc(OC)c(NC(=O)Cc2coc3cc(C)cc(C)c23)c1`, the call was inactive. With `Cc1ccc2cc(CN(CC3CCCO3)S(=O)(=O)c3c(C)ccc4nsnc34)c(=O)[nH]c2c1` (stereo not given) the entry was “inactive”; with `Cc1cccc(NC(=O)CSCc2c(C)noc2C)c1C`, “inactive”.

As to `Cc1cc(NC(=O)c2cc(Cl)ccc2Cl)no1`, the result was inactive. `COc1ccc(-c2n[nH]c(C)c2-c2cc(OC)ccc2O)cc1`: the compound was classed as inactive. With `COc1ccc(-c2noc(CCC(=O)O)n2)cc1` the entry was “inactive”; with `Nc1nc(Nc2ccccc2)nc2ccccc12`, “active”; with `CCOC(=O)N1CCC(NC(=O)c2ccc3c(c2)sc2nc(-c4cccc(OC)c4)cn23)CC1`, “inactive”. With `CC(C)Cc1nnc(NC(=O)CCN2C(=O)c3ccccc3C2=O)s1` the entry was “inactive”; with `CC(=O)Nc1sc2c(c1C(N)=O)CCC2`, “inactive”. As to `CNc1nnc(-c2cccc(N(C)C)c2)s1`, the compound was called inactive. The result for `Nc1ccc2nc(-c3ccc(N)c(Cl)c3)[nH]c2c1` reads “inactive”; that for `Cc1cc(=O)[nH]c(-n2nc(C)cc2C)n1`, “inactive”; that for `Cc1nc2cc(C(=O)O)ccc2n1C1CCCCC1`, “inactive”. The result for `CSCCOC(=O)c1[nH]c2c(c1C)C(=O)CC(c1ccco1)C2` (stereo not given) reads “active”; that for `N#Cc1c(/N=C/c2cccs2)sc2c1CCC2`, “inactive”. With `CC1(c2ccccc2)NC(=O)N(CC(=O)N2CCOCC2)C1=O` (stereo not given) the entry was “inactive”; with `CCC(=O)Nc1ccc(NC(=O)c2ccccn2)cn1`, “inactive”; with `CCc1ccc2oc(-c3cc(N)ccc3O)nc2c1`, “active”.

As to `COC(=O)c1nn(-c2ccc3c(c2)OCO3)cc1O`, the compound was classed as inactive. With `O=C(CN1CCOCC1)Nc1c2c(nc3ccccc13)N(Cc1ccccc1)CC2` the entry was “inactive”; with `COc1ccc(OC)c(CNn2c(-c3cccc(C)c3)nc3ccccc3c2=O)c1`, “inactive”. For the compound `CCOC(=O)CSC1=C(C#N)C(c2ccc(Cl)cc2)CC(=O)N1` (stereo not given), the call was inactive. The result for `COCCOC(=O)c1[nH]c2c(c1C)C(=O)CC(c1ccco1)C2` (stereo not given) reads “active”; that for `Cc1oc(-c2nc3ccccc3n2C)cc1C(=O)c1ccccc1`, “active”.

Consider `COCCn1c(-c2ccccc2F)n[nH]c1=S`, for which the compound was called inactive. Turning to `Cc1onc(-c2c(F)cccc2Cl)c1C(=O)NCCCN1CCOCC1`, the outcome was inactive. In the case of `COc1cccc(-c2nc3ccccc3s2)c1`, the outcome was inactive. On to `O=C1NC2(CCOc3ccccc32)C(=O)N1CC(=O)N(Cc1ccccc1)C1CCS(=O)(=O)C1` (stereo not given), for which the call was inactive. The result for `CCN1/C(=C/c2ccc3ccccc3[n+]2CC)C=Cc2ccccc21` reads “active”.

Regarding `Cc1csc2nc(CSc3ccc(Cl)cc3)cn12`, the result was inactive. With `Cc1cc(C)nc(NC(=O)c2cc3ccccc3o2)n1`, the outcome was inactive.

Regarding `O=C(c1ccc2nc(N3CCCCC3)sc2c1)N1CCN(Cc2ccc3c(c2)OCO3)CC1`, the compound was classed as inactive. The result for `CCOC(=O)c1c(NC(=O)CCl)sc(C(=O)N(CC)CC)c1C` reads “active”; that for `CN(C)c1ccc(-c2noc(-c3ccccc3O)n2)cc1`, “active”. The result for `Cc1ccc2[nH]c(-c3ccccc3)cc(=O)c2c1` reads “active”; that for `CCOC(=O)c1ccc(N2C(=O)CC(N3CCC(C(N)=O)(N4CCCCC4)CC3)C2=O)cc1` (stereo not given), “inactive”. With `Cc1cccc(OCCn2c(=O)sc3ccccc32)c1`, the compound was called inactive.

On to `O=C(c1csc2c1CCCC2)N1CCN(c2ncccn2)CC1`, for which the result was inactive. The result for `Cc1cc(N)n2nc(C)c(-c3ccccc3)c2n1` reads “inactive”. Take `CS(=O)(=O)c1nc(-c2ccccc2)cc(C(F)(F)F)n1`: the compound was classed as active. In the case of `CCOC(=O)C1CCCn2c1nc1sc3c(c1c2=O)CCCC3` (stereo not given), the compound was classed as inactive. The result for `CCOc1ccccc1N1CCN(C(=O)C2c3ccccc3Oc3ccccc32)CC1` reads “inactive”; that for `Cc1cccc(OCC(=O)Nc2cccc(O)c2)c1`, “inactive”; that for `Cc1cc(C)cc(-c2nc(-c3ccncc3)no2)c1`, “inactive”. With `Cc1ccc(NC(=O)CN2CC(C)SC2=NC2CCCCC2)cc1` (stereo not given) the entry was “active”. Take `CC(C)(C)c1ccc(C(=O)C=[N+]=[N-])cc1`: the call was inactive. The result for `Cc1ccc2nc(/C(C#N)=C\c3ccc(N4CCOCC4)o3)[nH]c2c1` reads “inactive”; that for `CC(C)Cn1c(N)c(S(=O)(=O)c2cccs2)c2nc3ccccc3nc21`, “inactive”. On to `COc1ccc(-n2ncc3c(NCc4ccco4)ncnc32)cc1`, for which the result was inactive.

As for `Cc1cc(OCC(=O)N2CCc3ccccc3C2)c2c(-c3ccccc3)cc(=O)oc2c1`, the result was inactive. The result for `CCOC(=O)CC1=CC(C)(CC(=O)OCC)C(C#N)(C#N)C(N)=C1C#N` (stereo not given) reads “inactive”; that for `Cc1ccc(-c2csc3ncnc(NCCN4CCOCC4)c23)cc1`, “inactive”. With `Cc1nc(SCC(N)=O)[nH]c(=O)c1Cc1ccc(OC(C)C)cc1` the entry was “inactive”. With `CCC(C(=O)c1ccc(O)cc1)c1ccccc1` (stereo not given) the entry was “inactive”; with `CCc1nn(C(C)C(=O)NCCN2CCN(c3cccc(C)c3C)CC2)c(=O)c2cc3occc3n12` (stereo not given), “inactive”; with `CCn1c(=O)n(CC(=O)NC2CCCC(C)C2C)c(=O)c2ccccc21` (stereo not given), “inactive”. Turning to `Cc1[nH]nc2c1C(C1CC=CCC1)C(C#N)=C(N)O2` (stereo not given), the result was active. With `Cc1nnc(SCCn2c(N3CCN(C)CC3)nc3c2c(=O)n(C)c(=O)n3C)s1` the entry was “inactive”; with `CC(=O)c1ccc(NC(=O)C(C)Sc2nnnn2C)cc1` (stereo not given), “inactive”; with `Cc1ccc(OCC(=O)Nc2ccc(N3CCOCC3)cc2)cc1`, “inactive”. With `O=c1[nH]c(=O)n([C@H]2C[C@H](O)[C@@H](CO)O2)cc1F` the entry was “active”. For `CC1=CC(C)(C)N2C(=O)C3(C(C#N)=C(N)Oc4cc(C)oc(=O)c43)c3cc(C)cc1c32` (stereo not given), the compound was called inactive.

With `Cc1cccc(-c2noc(-c3ccc(F)cc3)n2)c1`, the result was active.

`C/C(=C\C(=O)c1cccnc1)Nc1ccc(C(=O)O)cc1`: the result was inactive. The result for `CCCS(=O)(=O)C(=C1NCCO1)S(=O)(=O)CCC` reads “inactive”; that for `Cc1cccc(NC(=O)c2cc3n(n2)C(C(F)(F)F)CC(c2ccc4c(c2)OCO4)N3)c1` (stereo not given), “inactive”; that for `O=C(c1cccn2c(=O)c3cc(Br)ccc3nc12)N1CCN(c2ccccn2)CC1`, “inactive”. With `Cc1cc2c(N)cccc2nn1` the entry was “inactive”; with `O=C(CCn1c(=O)[nH]c2ccsc2c1=O)N1CCN(c2cccc(Cl)c2)CC1`, “inactive”; with `C=CCN1CC(c2nc3ccccc3n2Cc2cccc3ccccc23)CC1=O` (stereo not given), “inactive”.

On to `COc1cc(C2=NOC(C(=O)NCc3cccs3)C2)cc(OC)c1OC` (stereo not given), for which the outcome was inactive. The result for `O=C1CCCC/C1=C/Nc1ccc2c(c1)OCO2` reads “inactive”. In the case of `CCCCOc1ccc(C(=O)Nc2cccc(C)n2)cc1`, the compound was classed as inactive. In the case of `O=C(CCl)Nc1cccc(-c2cnc3ccccc3n2)c1`, the result was active.
